# Data as given in PubChem BioAssay (NCATS).
# Where “and” joins values, the source holds several entries; their conditions need not be identical. Identical values can stand only once. Results filed as inconclusive are left out. Entries that show only a call come without a potency. Values without a mark were called inactive. Calls of active or inactive are those of the source. Unless noted, calls follow the shape of the dose curve; as a rule, active = well fitted curve in the direction sought with a large enough effect; inconclusive = small, poorly fitted or top-dose-only effect, or another doubt; inactive = no such curve, though single readings can be large; an effect the other way counts as inactive or inconclusive.
# How the values were obtained:
# [1] = target: Cellular tumor antigen p53 (Homo sapiens) (UniProt P04637); test: Primary qHTS for small molecule compounds that upregulate eGFP-tagged delta133p53alpha (in N-terminal) cells. (AID 2060322); details: NCI-H358 eGFP-delta133p53alpha fluorescence, 24 h; activation: stronger effect = higher value; also: nearly all actives have a fitted effect of over 75% in size
# Cellular tumor antigen p53 (Homo sapiens), sequence (P04637 whole entry, looked up): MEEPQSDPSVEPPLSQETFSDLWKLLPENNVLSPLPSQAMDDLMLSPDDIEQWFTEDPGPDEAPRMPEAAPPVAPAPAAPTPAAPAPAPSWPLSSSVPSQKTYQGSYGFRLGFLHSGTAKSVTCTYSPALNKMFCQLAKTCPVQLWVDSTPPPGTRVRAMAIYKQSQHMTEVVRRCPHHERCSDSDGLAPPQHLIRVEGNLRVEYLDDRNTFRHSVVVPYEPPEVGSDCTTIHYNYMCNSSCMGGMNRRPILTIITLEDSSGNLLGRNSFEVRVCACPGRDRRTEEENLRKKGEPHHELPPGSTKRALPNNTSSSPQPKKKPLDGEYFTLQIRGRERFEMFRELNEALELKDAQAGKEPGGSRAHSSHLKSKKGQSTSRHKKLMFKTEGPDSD
# Summary of the method: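 NCI-H358 cells pre-induced 24 h with 10 ng/ml doxycycline to express N-terminal eGFP-delta133p53alpha, then dosed 24 h at 37C without doxycycline; fixed, Hoechst-stained, GFP intensity by laser scanning cytometry, normalized to DMSO (0%) and 57.5 uM 5-azacytidine (100%).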
# [2] = target: Aldehyde dehydrogenase, mitochondrial (Homo sapiens) (UniProt P05091); test: qHTS for Inhibitors of the Aldehyde Dehydrogenase Family (ALDH2) Confirmatory screens (AID 2061303; active = well fitted inhibition curve with a large enough effect; title and protocol of this record describe different tests; also: nearly all actives have a fitted effect of over 45% in size); details: ALDH inhibition qHTS; series mostly up to 45.4 µM
# [3] = target: Aldehyde dehydrogenase, mitochondrial (Homo sapiens) (UniProt P05091); test: qHTS for Inhibitors of the Aldehyde Dehydrogenase Family (ALDH2) Primary screen (AID 2061308); details: ALDH2 enzyme inhibition qHTS, 1536-well; series mostly up to 56 µM; also: nearly all actives have a fitted effect of over 55% in size
# [4] = target: Retinaldehyde dehydrogenase 3 (Homo sapiens) (UniProt P47895); test: qHTS for Inhibitors of the Aldehyde Dehydrogenase Family (ALDH1A3) Confirmatory screens (AID 2061311); details: ALDH inhibition qHTS; series mostly up to 46 µM; also: nearly all actives have a fitted effect of over 60% in size
# [5] = target: Retinaldehyde dehydrogenase 3 (Homo sapiens) (UniProt P47895); test: qHTS for Inhibitors of the Aldehyde Dehydrogenase Family (ALDH1A3) Validation screen (AID 2061312); details: ALDH1A3 enzyme inhibition qHTS validation, fluorescence; series mostly up to 84.7 µM; also: nearly all actives have a fitted effect of over 45% in size
# [6] = target: Retinaldehyde dehydrogenase 3 (Homo sapiens) (UniProt P47895); test: qHTS for Inhibitors of the Aldehyde Dehydrogenase Family (ALDH1A3) Primary screen (AID 2061315); details: ALDH inhibition qHTS; series mostly up to 56 µM
# [7] = BET inhibitor-based combinations targeting novel dependencies in MECOM-rearranged (r) AML: SET-2 cell line (AID 2202231); details: SET-2 AML cells viability, CellTiter-Glo luminescence, 48 h; viability: stronger effect = lower value, concentration not given here; also: nearly all actives have a fitted effect of over 35% in size
# Summary of the method: (§1)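 Viability of cells (500 per well) is scored by luminescent CellTiter-Glo at 48 hr post-dosing. Eleven-point titrations are normalized to DMSO and empty controls and reduced to AUC values.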
# [8] = BET inhibitor-based combinations targeting novel dependencies in MECOM-rearranged (r) AML: OCI-AML3 cell line (AID 2202232); details: CellTiter-Glo luminescence, 48 h; Potency: OCI-AML3 viability; series mostly up to 46 µM; also: nearly all actives have a fitted effect of over 35% in size
# Summary of the method: as §1
# [9] = BET inhibitor-based combinations targeting novel dependencies in MECOM-rearranged (r) AML: MV-4-11 cell line (AID 2202233); details: MV-4-11 AML viability, CellTiter-Glo luminescence, 48 h; series mostly up to 46 µM; also: nearly all actives have a fitted effect of over 45% in size
# Summary of the method: (§2)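 Using pin-tool transfer, drugs were added in 11 doses to cells (500/well), incubated 48 hr, and assessed with CellTiter-Glo. Z-AUC is a mean-centring transformation applied separately to each screened line.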
# [10] = BET inhibitor-based combinations targeting novel dependencies in MECOM-rearranged (r) AML: UCSD-AML1 cell line (AID 2202235); details: UCSD-AML1 AML cells viability, CellTiter-Glo, 48 h; series mostly up to 46 µM; also: nearly all actives have a fitted effect of over 40% in size
# Summary of the method: as §2
# [11] = BET inhibitor-based combinations targeting novel dependencies in MECOM-rearranged (r) AML: AML-191 cell line (AID 2202236; also: nearly all actives have a fitted effect of over 35% in size); details: AML-191 viability, CellTiter-Glo luminescence, 48 h; series mostly up to 46 µM
# Summary of the method: as §1
# [12] = BET inhibitor-based combinations targeting novel dependencies in MECOM-rearranged (r) AML: AML-194 cell line (AID 2202237; also: nearly all actives have a fitted effect of over 40% in size); details: AML-194 (MECOM-r AML) viability, CellTiter-Glo, 48 h; series mostly up to 46 µM
# Summary of the method: as §1
# [13] = target: Retinal dehydrogenase 2 (Homo sapiens) (UniProt O94788); test: qHTS for Inhibitors of the Aldehyde Dehydrogenase Family (ALDH1A2) Confirmation screens (AID 2061314); details: ALDH1A2 enzyme inhibition qHTS confirmation; series mostly up to 45.9 µM; also: nearly all actives have a fitted effect of over 65% in size
# [14] = target: Aldehyde dehydrogenase 1A1 (Homo sapiens) (UniProt P00352); test: qHTS for Inhibitors of the Aldehyde Dehydrogenase Family (ALDH1A1) Confirmatory screens (AID 2061316); details: ALDH inhibition qHTS; series mostly up to 47.3 µM; also: nearly all actives have a fitted effect of over 65% in size
# [15] = BET inhibitor-based combinations targeting novel dependencies in MECOM-rearranged (r) AML: HNT-34 cell line (AID 2202234); details: HNT-34 AML viability, CellTiter-Glo luminescence, 48 h; series mostly up to 46 µM; also: nearly all actives have a fitted effect of over 35% in size
# Summary of the method: as §2
# Potency is read from the fitted curve at half-maximal effect.
smiles,measurement,setting,value
CCOC(=O)C1=C(N)Oc2ccc(Br)cc2C1C(C#N)C(=O)OCC (stereo not drawn),Potency,[1],30.1 µM (active)
same,Potency,[2],inactive
same,Potency,[3],inactive
same,Potency,[4],11.3 µM (active)
same,Potency,[5],inactive
same,Potency,[6],inactive
same,viability,[7],112%
same,Potency,[8],inactive
same,Potency,[9],inactive
same,Potency,[10],inactive
same,Potency,[11],inactive
same,Potency,[12],inactive
C=CC(=O)Nc1cccc(Nc2nc(Nc3ccc(Oc4ccnc(C(=O)NC)c4)cc3)ncc2F)c1,Potency,[1],4.26 µM (active)
same,Potency,[2],inactive
same,Potency,[3],inactive
same,Potency,[4],inactive
same,Potency,[13],inactive
same,Potency,[6],inactive
same,Potency,[14],inactive
same,Potency,[7],23.5 µM (active)
same,Potency,[8],18.6 µM (active)
same,Potency,[9],6.61 µM (active)
same,Potency,[15],8.33 µM (active)
same,Potency,[10],18.6 µM (active)
same,Potency,[11],16.6 µM (active)
same,Potency,[12],18.6 µM (active)
CN(C)c1cccc(Oc2cnc(Nc3cccc(O)c3)nc2)c1,activation,[1],2.86%
same,Potency,[2],inactive
same,Potency,[5],8.91 µM (active)
O=C(O)c1cn(C2CC2)c2cc(N3C[C@@H]4C[C@H]3CN4)c(F)cc2c1=O,activation,[1],11.7%
same,Potency,[2],inactive
same,Potency,[3],inactive
same,Potency,[4],inactive
same,Potency,[13],inactive
same,Potency,[6],inactive
same,Potency,[14],31.8 µM (active)
O=c1nc(-c2ccccn2)sc2ccccc12,activation,[1],-10.5%
same,Potency,[2],inactive
same,Potency,[3],15.8 µM (active)
same,Potency,[5],2.82 µM (active)
same,Potency,[13],inactive
same,Potency,[6],inactive
same,Potency,[14],1.13 µM (active)
OCC(O)C(c1c[nH]c2ccccc12)c1c[nH]c2ccccc12 (stereo not drawn),activation,[1],-8.93%
same,Potency,[2],inactive
same,Potency,[3],inactive
same,Potency,[6],inactive
C=C1C(=O)OC2CC(C)=C(C(C)CCCO)C(O)C12 (stereo not drawn),activation,[1],7.14%
same,Potency,[2],inactive
same,Potency,[3],inactive
same,Potency,[13],inactive
same,Potency,[6],inactive
O=C(O)c1cc(O[C@@H]2O[C@H](CO[C@@H]3OC[C@@H](O)[C@H](O)[C@H]3O)[C@@H](O)[C@H](O)[C@H]2O)c2ccccc2c1O,activation,[1],9.92%
same,Potency,[2],inactive
same,Potency,[4],1.38 µM (active)
same,Potency,[13],2.46 µM (active)
same,Potency,[6],2.82 µM (active)
same,Potency,[14],0.693 µM (active)
Cc1[nH]c(/C=C2\C(=O)Nc3cc(-c4ccccc4)ccc32)c(C)c1CCC(=O)O,activation,[1],-26.3%
same,Potency,[2],inactive
same,Potency,[3],inactive
same,Potency,[5],inactive
same,Potency,[6],inactive
same,Potency,[14],inactive
Cc1ccc(NC(=O)N2CCN(c3nc(N)nc4sc(-c5cccnc5)nc34)CC2)cc1,activation,[1],26.7%
same,Potency,[2],0.0355 µM (active)
same,Potency,[4],2.52 µM (active)
same,Potency,[5],2.82 µM (active)
same,Potency,[13],14.1 µM (active)
same,Potency,[14],28.3 µM (active)
C=C[C@H]1[C@H](O[C@@H]2O[C@H](CO)[C@@H](O)[C@H](O)[C@H]2O)OC=C(C(=O)OC)[C@H]1CCOC(=O)c1cc(O)c(O)c(O)c1,activation,[1],0%
same,Potency,[2],inactive
same,Potency,[3],inactive
same,Potency,[4],6.18 µM (active)
same,Potency,[13],inactive
same,Potency,[14],inactive
CCOC(=O)C1=C(N)Oc2ccc(Cl)cc2C1C(C#N)C(=O)OCC (stereo not drawn),Potency,[1],23.9 µM (active)
same,Potency,[2],inactive
same,Potency,[3],inactive
same,Potency,[4],12.7 µM (active)
same,Potency,[5],inactive
same,Potency,[6],inactive
same,Potency,[14],inactive
COc1cc2ncc(-c3ccccc3)nc2cc1OC,activation,[1],-16.1%
same,Potency,[2],inactive
same,Potency,[3],inactive
same,Potency,[13],inactive
Cn1cc(-c2ccncc2)c(-c2ccc(OCc3ccc4ccccc4n3)cc2)n1,activation,[1],-22.8% and -12.9%
same,Potency,[2],inactive
same,Potency,[3],inactive
same,Potency,[5],inactive
same,Potency,[13],inactive
same,Potency,[6],inactive
same,Potency,[14],inactive
same,Potency,[8],11.8 µM (active)
same,Potency,[9],5.9 µM (active)
same,Potency,[10],inactive
Oc1ccc(Nc2nc(-c3ccc(Cl)cc3)cs2)cc1,activation,[1],24.1%
same,Potency,[2],inactive
same,Potency,[3],inactive
same,Potency,[4],inactive
same,Potency,[13],inactive
same,Potency,[6],inactive
same,Potency,[7],9.34 µM (active)
same,Potency,[9],14.8 µM (active)
same,Potency,[10],6.61 µM (active)
same,Potency,[11],16.6 µM (active)
same,Potency,[12],inactive
C=C1C(=O)OC2C1CCC(=C)C1CC(OC(C)=O)C(=C)C12 (stereo not drawn),Potency,[1],16.9 µM (active)
same,Potency,[2],inactive
same,Potency,[3],inactive
same,Potency,[6],inactive
COc1cccc(-c2ccc(NC(=O)C3=C(C(=O)O)CCC3)c(F)c2)c1,activation,[1],-4.2% and -13.4%
same,Potency,[2],inactive
same,Potency,[3],inactive
same,Potency,[14],12.7 µM (active)
same,Potency,[15],inactive
same,Potency,[10],inactive
CC(C)=C1CC2C(CCC2(C)O)C(C)(O)CC1=O (stereo not drawn),activation,[1],1.79%
same,Potency,[2],inactive
same,Potency,[3],inactive
same,Potency,[13],inactive
same,Potency,[6],inactive
CC(CC(C)O[C@@H]1O[C@H](CO)[C@@H](O)[C@H](O)[C@H]1O)OC(=O)/C=C/c1ccc(O)cc1 (stereo partly drawn),activation,[1],3.82%
same,Potency,[2],inactive
same,Potency,[3],inactive
same,Potency,[13],inactive
same,Potency,[6],inactive
